Out of some 360,000 compounds screened, about 3,100 (0.86%) were called active. The sample as a whole holds a higher share of actives than the screen did. Values without a mark were called inactive.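 How the source made its calls: active means inhibition or corrected inhibition above about 18%, plus a signal ratio from 0.5 to 1.5 (limit read from the data, passing the limit was not always enough); inactive means the rest.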
Target: Neuropilin-1 (Homo sapiens) (UniProt O14786)
Experiment: modulators of CendR peptide binding to NRP-1, primary screen, biochemical, fluorescence polarization, uHTS (AID 602438)
Details: FAM-RPARPAR peptide binding to NRP-1, fluorescence polarization; at 25 µM; active compounds read high

Chain of Neuropilin-1 (Homo sapiens) (O14786 whole entry, looked up): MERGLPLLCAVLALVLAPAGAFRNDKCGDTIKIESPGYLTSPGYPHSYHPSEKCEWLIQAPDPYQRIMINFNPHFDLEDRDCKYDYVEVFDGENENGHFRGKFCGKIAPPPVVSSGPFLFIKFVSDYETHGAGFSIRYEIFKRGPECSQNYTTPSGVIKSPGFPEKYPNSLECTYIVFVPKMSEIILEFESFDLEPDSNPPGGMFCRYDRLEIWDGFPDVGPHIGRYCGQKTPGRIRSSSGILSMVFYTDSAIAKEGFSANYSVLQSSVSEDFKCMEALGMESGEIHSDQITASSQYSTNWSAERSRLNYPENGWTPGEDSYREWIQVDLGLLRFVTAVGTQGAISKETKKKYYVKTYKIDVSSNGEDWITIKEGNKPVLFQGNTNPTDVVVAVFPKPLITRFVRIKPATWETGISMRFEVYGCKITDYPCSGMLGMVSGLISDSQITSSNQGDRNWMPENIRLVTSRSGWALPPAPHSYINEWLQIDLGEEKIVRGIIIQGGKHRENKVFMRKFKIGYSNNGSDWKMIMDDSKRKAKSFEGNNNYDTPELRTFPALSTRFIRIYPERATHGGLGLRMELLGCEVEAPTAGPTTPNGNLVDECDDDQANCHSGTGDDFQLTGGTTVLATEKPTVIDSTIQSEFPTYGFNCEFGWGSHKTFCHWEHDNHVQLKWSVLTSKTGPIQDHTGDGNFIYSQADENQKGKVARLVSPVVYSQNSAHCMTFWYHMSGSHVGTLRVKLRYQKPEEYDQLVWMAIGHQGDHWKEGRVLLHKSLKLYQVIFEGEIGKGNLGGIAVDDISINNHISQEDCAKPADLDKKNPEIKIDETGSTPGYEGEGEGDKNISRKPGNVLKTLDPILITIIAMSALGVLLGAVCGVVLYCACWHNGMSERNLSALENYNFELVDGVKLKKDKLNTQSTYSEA

Row | SMILES | inhibition
1 | O=C(NCC1CCCO1)c1ccccc1-c1nc(-c2ccccc2Cl)no1 (stereo unspecified) | 8%
2 | O=C(NCc1ccccc1Cl)C1CCN(c2ncnc3c2nc2n3CCCCC2)CC1 | 13.7%
3 | COc1ccc(OC)c(S(=O)(=O)Nc2ccccc2F)c1 | -3.6%
4 | Cc1ccc(C(C(=O)NCC2CCCO2)N(C(=O)c2snc(C(N)=O)c2N)c2ccc(C(C)C)cc2)o1 (stereo unspecified) | -5.9%
5 | CN(C)c1ccc(Nc2c3c4c(cccc4n(C)c2=O)C(=O)c2ccccc2-3)cc1 | 28.9% (active)
6 | CCN1C(=O)N[C@@H](c2ccccc2)[C@H](C(C)=O)[C@H]1C | 7.8%
7 | CCOC(=O)c1c(NC(=O)CCl)sc(C(=O)N(CC)CC)c1C | -0.5%
8 | CCOC(=O)N1CCC(N(CCOC)C(=O)Nc2ccc(C)c(C)c2)CC1 | -9.1%
9 | Cc1nc(C(F)(F)F)ccc1C(=O)N1CCC1(C)C(=O)NS(=O)(=O)c1ccccc1Cl (stereo unspecified) | 13.8%
10 | COc1ccc(C2CC(c3cccs3)=NN2C(=O)CSc2nncs2)cc1OC (stereo unspecified) | 28.8% (active)
11 | Cc1cc(C(=O)NNC(=O)CCC2CCCCC2)c(C)o1 | 3.2%
12 | O=C(O)c1ccccc1OCc1ccccc1Cl | 5.3%
13 | O=S(=O)(c1ccc(Cl)cc1)c1nc(-c2ccccc2F)oc1NCCN1CCOCC1 | 5.8%
14 | Cc1ccc(S(=O)(=O)NC(=O)c2cccc(C)c2)cc1 | -0.5%
15 | Cc1cccc(N2CCN(C(c3ccc(N(C)C)cc3)c3nnnn3C(C)(C)C)CC2)c1C (stereo unspecified) | -6.2%
16 | COc1ccc(O)c(/C=N/N=C/c2cccc([N+](=O)[O-])c2)c1 | 6.7%
17 | CCOC(=O)c1cc2n(c1N)-c1ccccc1C2=O | 29.5% (active)
18 | Cc1coc2c(O)cc3c(c12)OC1(N2CCCCC2)C(=O)NCCCC31 (stereo unspecified) | 26.1% (active)
19 | Cc1ccc(S(=O)(=O)N(CC(O)CN2C(=O)NC(C)(C)C2=O)c2cccc([N+](=O)[O-])c2)cc1 (stereo unspecified) | 24.8% (active)

Row | SMILES | inhibition
20 | Cc1ccc(S(=O)(=O)N(CC(=O)NCCSC2CCCCC2)c2ccccc2F)cc1 | -1.5%
21 | O=C1OC[C@@H]2CCCN2C(=O)[C@H](CC(=O)N(CCO)Cc2ccccc2)C/C=C\CC[C@@H]1Cc1ccc(F)cc1 | 4.4%
22 | CCCCn1nnnc1C(c1ccccc1)N1CCN(c2ccccc2OC)CC1 (stereo unspecified) | -6.7%
23 | CC1=C(C(N)=O)C(c2ccc(F)cc2)n2nc(CCCO)nc2N1 (stereo unspecified) | 6.8%
24 | O=C(CC1SC(=Nc2ccccc2F)N(CCN2CCOCC2)C1=O)Nc1ccc(F)cc1F (stereo unspecified) | -6.8%
25 | CCOC(=O)N1CCN(C(=O)CNC(=O)Cc2ccc(Cl)cc2)CC1 | 24.6% (active)
26 | CC(Oc1cccc(Cl)c1)C(=O)NC1CC(C)(C)NC(C)(C)C1 (stereo unspecified) | 24.2% (active)
27 | O=C(CP(=O)(c1ccccc1)c1ccccc1)N1CCOCC1 | 12.2%
28 | O=C(c1ccc(N2CCOCC2)c([N+](=O)[O-])c1)N1CCN(S(=O)(=O)c2cccs2)CC1 | -14%
29 | CCCc1cc(=O)oc2c(C)c(OC(C)C(=O)NCC(O)c3ccccc3)ccc12 (stereo unspecified) | 22.4% (active)
30 | COc1cccc(CNC(=O)[C@@H]2CCCN2C(=O)[C@@H]2CCCN2C(=O)c2ccccc2)c1 | -6.2%
31 | Cc1ccc(-n2c(C)cc(/C=N\NC(=O)CC(=O)NC(C)C)c2C)cc1 | 32.4% (active)
32 | Cc1cccc(C)c1NC(=O)CS(=O)CC(=O)N1CCN(c2ccccc2)CC1 (stereo unspecified) | 16%
33 | COC(CNC(=O)c1ccc2c(c1)ncn2-c1cc(C)cc(C)c1)OC | -2.4%
34 | COc1ccc(OCC(=O)NCCc2ccc(S(N)(=O)=O)cc2)cc1 | -12.6%
35 | CCCN(CC1CC1)C(=O)COC(=O)c1ccc(C)cc1O | -9.9%
36 | Cc1ccc2c(c1)C1CN(C)CCC1N2C(=S)Nc1ccc(Cl)cc1Cl (stereo unspecified) | -11.4%
37 | O=C(COC(=O)c1ccc(S(=O)(=O)Nc2ccccc2)cc1)NCC1CCCO1 (stereo unspecified) | 9.7%
38 | CCOC(=O)c1cc(NC(=O)c2ccc(Cl)cc2)c(=O)oc1-c1ccccc1 | 24.4% (active)

Row | SMILES | inhibition
39 | Cc1cc(S(=O)(=O)c2cc3ccc(O)c(C)c3oc2=O)ccc1F | 6%
40 | COc1ccc(C(=O)N2CC3(C)CC2CC(C)(C)C3)cc1OC (stereo unspecified) | 33.3% (active)
41 | CC(=O)NC(Cc1c[nH]c2ccccc12)C(=O)NCCc1ccccc1 (stereo unspecified) | 6.7%
42 | O=[N+]([O-])c1ccc(N2CCN(c3ccc(O)cc3)CC2)c(Cl)c1 | -3.9%
43 | CCCC(C(=O)n1nc(C)cc1C)C(NS(=O)(=O)c1ccc(C)cc1)c1ccccc1 (stereo unspecified) | -0.9%
44 | CCN(CC)C(=O)N1CCN(C(=O)c2ccc(C)cn2)CC1 | 0.3%
45 | CCC(C(=O)OC)n1cnc2scc(-c3ccc(C)cc3)c2c1=O (stereo unspecified) | 91.3% (active)
46 | Cc1ccc(S(=O)(=O)N2CCC(=O)N([C@H](COCc3ccccc3)C(C)C)CC2)cc1 | -3.6%
47 | S=c1[nH]nc(Nc2ccccc2)s1 | 0.6%
48 | CCN(CC(=O)Nc1c(F)cccc1F)C(=O)c1cnc(C)cn1 | 3.1%
49 | COc1cccc(NC(=O)C2(C)CCN2C(=O)CCC2CCCC2)c1 (stereo unspecified) | -6.9%
50 | O=C(O)C1CCCN1c1nc(Cl)ccc1[N+](=O)[O-] (stereo unspecified) | -0.9%
51 | COc1ccc(S(=O)(=O)c2c[nH]c(=S)[nH]c2=O)cc1Cl | -6%
52 | O=C1Nc2ccccc2-n2nnnc2C1N1CCN(c2cccc(C(F)(F)F)n2)CC1 (stereo unspecified) | 3.4%
53 | COC(=O)C1(C(=O)OC)C[C@H](c2ccccc2)N(Cc2ccccc2OC)[C@@H]1c1ccccc1 | 18.8%
54 | CC(=O)Nc1ccc(NC(=O)COc2ccccc2C(=O)Nc2cccc(Cl)c2Cl)cc1 | 4.5%
55 | O=C(CCl)NNc1cccc(Cl)n1 | 5.6%
56 | COc1ccc(CNC(=O)[C@@H]2CC=C[C@@H]3CCN(C4CC4)C(=O)[C@@H]32)cc1 | 25.5% (active)
